Source: PubChem BioAssay (NMMLSC)
Sampled rows, rich in hits. Any-hit rate of the full collection: about 1.2%.
S aureus QS inh = blocks AIP-induced quorum sensing reporter in S. aureus. inhibition, % at 2 µM. 24,000 compounds, 0.3% hits. S. aureus RN6390 RNAIII-GFP reporter, flow cytometry 3 h. AID 527;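 active = share of bacteria positive for the green fluorescent reporter and its mean brightness both inhibited by 50% or more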;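 also: 0% = AIP-stimulated control and 100% = unstimulated bacteria without AIP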
FPRL1 binder = human FPRL1 ligand, with FPR counter-screen; 24,000 compounds, 0.3% hits; P25090; inhibition, % (test concentration not listed); FPRL1-expressing cells, fluorescent ligand binding inhibition, flow cytometry;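 also: 0% = buffer alone and 100% = receptor blocker peptide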
Target sequence (P25090 whole entry, looked up): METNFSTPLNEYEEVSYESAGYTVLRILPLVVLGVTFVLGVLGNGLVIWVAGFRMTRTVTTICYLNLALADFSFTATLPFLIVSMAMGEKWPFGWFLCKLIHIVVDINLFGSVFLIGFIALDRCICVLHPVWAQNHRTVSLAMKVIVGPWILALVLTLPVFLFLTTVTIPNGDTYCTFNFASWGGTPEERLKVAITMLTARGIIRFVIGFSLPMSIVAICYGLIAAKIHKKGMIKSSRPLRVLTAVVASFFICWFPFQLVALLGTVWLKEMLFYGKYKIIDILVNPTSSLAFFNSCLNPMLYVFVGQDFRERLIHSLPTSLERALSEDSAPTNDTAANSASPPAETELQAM
FPR binder = ligands of human FPR, also counter-screen for FPRL1 ligands; P21462; FPR-expressing cells, fluorescent ligand binding, flow cytometry; inhibition, % (concentration not given with the values); 24,000 compounds, 0.74% hits;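 also: 0% = buffer wells and 100% = receptor blocker peptide wells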
Starred values were filed as active, the others as inactive; ? = inconclusive; . = not tested or not shown; ! = not confirmed by another sample. Rule as the data show it, unless noted: active = inhibition above about 30%; inconclusive = no clear call, values can overlap the other calls; inactive = below that.

SMILES	S aureus QS inh	FPRL1 binder	FPR binder
CCCOc1ccc(/C(O)=C2/C(=O)C(=O)N(CCCn3ccnc3)C2c2cccs2)cc1 (stereo not given)	.	1	6
Cn1cccc1Cc1nnc(SCC(=O)Nc2ccccc2)n1-c1ccc(F)cc1	61*	-5	2
CCOC(=O)c1oc2cc(O)ccc2c(=O)c1-c1csc(C)n1	.	-3	-11
Cn1c(=O)oc2cc(S(=O)(=O)N3CCC(C(=O)NCC4COc5ccccc5O4)CC3)ccc21 (stereo not given)	-2	20	31*
CCOC(=O)c1ccc(NC(=O)N2CCN(Cc3cccc(F)c3)CC2)cc1	-1	-3	-16
CCOC(=O)Cc1cc(=O)n2[nH]c(C)c(C#N)c2n1	.	-8	-15
Cc1ccc(-n2c(=O)cc(NCc3cccnc3)[nH]c2=O)cc1	5	8	1
COc1ccc(CNC(=O)c2ccc3c(c2)N(C)C(=O)CS3=O)cc1 (stereo not given)	-1	0	-6
O=C(O)c1ccc(S(=O)(=O)Cc2ccccc2)cc1	-1	3	11
COc1ccc(N2CCN(C(c3ccccc3)c3sc4nc(C)nn4c3O)CC2)cc1 (stereo not given)	2	3	-1
Cc1cc(NC(=O)C2CCCCC2)nc2c1c(=O)oc1ccccc12	-4	-15	-15
COc1ccc(-n2c(Cc3cccn3C)nnc2SCC(=O)Nc2ccc(Cl)cc2)cc1	19	1	56*
CCOC(=O)c1c(CN2CCCCC2)n(C)c2ccc(OC)c(S(=O)(=O)c3ccccc3)c12	-22	-2	-4
Cc1ccc(-n2nc3c(c2NC(=O)c2ccc(Br)o2)CSC3)c(C)c1	-1	-1	3
Cc1c2c(n3c(nc4ccccc43)c1C#N)N(Cc1ccccn1)CC2	4	15	3
COc1cc2c3c(c1)/C(=C1/SC(NC(C)=O)=NC1=O)C(=O)N3C(C)(C)C=C2C	-1	11	30*
Cc1nc2ccccc2c2oc(C(=O)N3CCc4ccccc43)cc12	-2	26	38*
O=C(Nc1ccc2c(c1)OCO2)C1CCN(S(=O)(=O)c2cccc3cccnc23)CC1	2	-2	4
CC(C)CN(CC(C)C)C(=O)CS(=O)(=O)Cc1ccccc1	-2	-3	63*
COc1cccc(C2C(C(=O)c3cccs3)=C(O)C(=O)N2CCCn2ccnc2)c1OC (stereo not given)	0	-1	32*
CSC1=NCCN1C(=O)c1c(F)cccc1F	0	-6	-3
CCOC(=O)c1cc(NC(=O)C2C3CCC(O3)C2C(=O)O)cc(C(=O)OCC)c1 (stereo not given)	.	15	2
CCOc1ccc(C2C(C(=O)c3ccco3)=C(O)C(=O)N2Cc2cccnc2)cc1OC (stereo not given)	.	-2	12
Cc1[nH]n(C(C)(C)C)c(=O)c1Sc1ccc(Cl)cc1	-3	5	2
Cc1nc2c(-c3ccccc3)c(C)nn2c(C)c1CCC(=O)NCc1ccco1	-1	-1	6
SMILES	S aureus QS inh	FPRL1 binder	FPR binder
O=C(CN1C(=O)C2C3C=CC(C3)C2C1=O)N1CC=C(c2ccccc2)CC1 (stereo not given)	-1	-1	0
Cc1nc2c(-c3ccc(F)cc3)c(C)nn2c(C)c1CCC(=O)NC(C)CCc1ccco1 (stereo not given)	17	-6	44*
Cc1ccc(/C(O)=C2\C(=O)C(=O)N(CC(C)O)C2c2cccc(F)c2)cc1 (stereo not given)	.	-2	-5
O=C(NCc1ccco1)c1cccc(-c2nnc(-c3ccccc3)o2)c1	0	-2	-4
COc1cccc(-c2nn(C)c3sc(C(=O)Nc4ccc5c(c4)OCCO5)cc23)c1	82*	5	6
CC1=C(C(=O)OC(C)C)C(c2ccccn2)n2ncnc2N1 (stereo not given)	1	6	-2
Cc1c(C(=O)NCc2ccc3c(c2)OCO3)oc2ccc(S(=O)(=O)N3CCC(C)CC3)cc12	0	11	-2
COc1ccccc1-c1c(C)oc2cc(OC(=O)c3ccco3)ccc2c1=O	.	-1	68*
CCOC(=O)Nc1ccc(OC)cc1S(=O)(=O)N1CCCCC1	0	51*	63*
CC(NC(=O)Cc1cccs1)C(c1cccs1)N1CCN(c2ccccc2)CC1 (stereo not given)	0	-2	1
Cc1ccc(C)c(-n2c(CNC(=O)c3ccco3)nnc2SCC(=O)Nc2nnc(C)s2)c1	0	-2	1
Cc1ccc(NS(=O)(=O)c2ccc(NC(=O)[C@@H]3CCCC[C@@H]3C(=O)O)cc2)c(C)c1	.	6	-3
CC(C)N=c1cc2n(-c3ccc(Cl)cc3)c3ccccc3nc-2cc1Nc1ccc(Cl)cc1	70*	18	8
CC1Cc2ccccc2N1S(=O)(=O)c1cnc[nH]1 (stereo not given)	5	-45	-11
COc1ccc(C(C)NC(=O)C2C(=O)NC3(C)CC2c2ccccc2O3)cc1 (stereo not given)	0	1	2
O=C(NCCCN1CCN(c2ccc(F)cc2)CC1)c1cccc(N2CCCC2=O)c1	4	31*	-2
COc1ccc(NC(=O)CCc2ccccc2)cc1NC(=O)c1ccco1	1	-3	-7
Cn1cccc1Cc1nnc(SCC(=O)Nc2ccc(F)cc2)n1-c1ccc(F)cc1	-7	-1	-1
O=S(=O)(c1cnc[nH]1)N1CCc2ccccc21	0	33*	?
N#Cc1c(-c2ccccc2)nc(N2CCCCCC2)[nH]c1=O	-1	-1	0
Cc1ccc(C)c(-n2c(CNC(=O)c3ccco3)nnc2SCC(=O)N2CCc3ccccc32)c1	1	0	55*
COCCCN1C(=O)C(O)=C(C(=O)c2ccco2)C1c1ccccc1 (stereo not given)	.	1	43*
COC(=O)c1ccc(C2CC(=O)Nc3cc(OC)c(OC)c(OC)c32)cc1 (stereo not given)	-1	-2	-4
O=C(C1=C(O)C(=O)N(CCc2ccccc2)C1c1cccnc1)c1ccco1 (stereo not given)	.	-3	30
CCc1nn(CC(=O)N2CCN(Cc3ccc4c(c3)OCO4)CC2)c(=O)c2cc3occc3n12	-2	-6	-5
SMILES	S aureus QS inh	FPRL1 binder	FPR binder
CCC(C)(C(=O)NC1CCCCC1)N(Cc1ccco1)C(=O)c1ccc2c(c1)OCO2 (stereo not given)	0	-1	6
Cc1ccc(-c2nc(C(=O)NC3CCCCCC3)no2)cc1	18	0	1
COc1ccccc1C1/C(=C(/O)c2ccccc2)C(=O)C(=O)N1CC(C)O (stereo not given)	-1	-3	42*
O=c1cc(N2CCN(Cc3ccccc3)CC2)[nH]c(=O)n1Cc1ccc(F)cc1	6	4	6
COc1ccc(C2C(C(=O)c3sc(C)nc3C)=C(O)C(=O)N2CCN(C)C)cc1 (stereo not given)	0	-2	4
CCC(=O)NC(C)C(c1cccs1)N1CCN(c2ccccc2)CC1 (stereo not given)	0	47*	-4
O=C(O)CCCNc1cc(N2CCC3(CC2)OCCO3)c2noc3c2c1C(=O)c1ccccc1-3	24	73*	32*
